Laboratory results published in PubChem BioAssay.
The source made the active and inactive calls.

Assay: growth of efflux-deficient E. coli DRC39 – strain DRC39, OD650, 48 h, E. coli filamentation inducers, primary screen (AID 1179);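 note: screen aims at cell division blockers that make cells filament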
Conditions: E. coli DRC39 delta-acrAB growth, higher = more signal, called active from +8 up or from −8 down
With `Cc1ccc(S[C@]2(C(=O)NCC(F)(F)F)CC(=O)N(Cc3ccccc3)[C@@H]2c2ccc(CO)cc2I)cc1` the z-score was 0.562 (inactive).
With `O=C(NCC(F)(F)F)[C@@H]1c2ccccc2C(=O)N(Cc2cc(F)cc(C(F)(F)F)c2)[C@H]1c1ccc(CO)cc1` the z-score was -0.0858 (inactive).
For `C=C(CCCC)/C(=C/C[C@@H](OC(=O)c1ccncc1)c1ccccc1OCCO)c1cnc2ccccc2c1`, the z-score was -0.514 (inactive).
For `[N-]=[N+]=Nc1ccccc1C[C@]1(C(=O)N2CCOCC2)N=C(c2ccc(OCCCO)cc2)O[C@H]1c1ccccc1`, the z-score was 0.356 (inactive).
For `CCCNC(=O)[C@@H]1c2ccccc2C(=O)N(C(C)C)[C@H]1c1ccc(CO)cc1`, the z-score was 1.31 (inactive).
In the case of `O=C1O[C@H](c2ccccc2)[C@H](c2ccccc2)N2[C@H]1[C@@H](C(=O)Nc1nc3ccccc3s1)[C@]1(C(=O)Nc3ccc(C#CC4(O)CCCCCC4)cc31)[C@H]2c1ccccc1OCCO`, the z-score is reported as -0.508 (inactive).
In the case of `O=C1OCC=C[C@H]2OC34C=CCN(Cn5nnc6ccccc65)C(=O)[C@H]3N(CCCO)C(=O)[C@@H]4[C@@H]12` (some centres undefined), the z-score is reported as -1.1 (inactive).
For `COC(=O)[C@@]1(Cc2ccccc2)[C@H]2c3cc(C(=O)N(C)C)n(Cc4c(CO)[nH]cc(C)c4=O)c3C[C@H]2CN1C(=O)c1ccccc1`, the z-score was 0.0568 (inactive).
For `COC(=O)[C@@]1(Cc2ccc(OC)cc2)[C@H]2c3cc(C(=O)N(C)C)n(Cc4ccc(Cl)c(C(F)(F)F)c4)c3C[C@H]2CN1C(=O)c1ccccc1`, the z-score was -0.0176 (inactive).
With `C=CCNC(=O)[C@H]1[C@@H]2C(=O)O[C@@H](c3ccccc3)[C@@H](c3ccccc3)N2[C@@H](c2ccc(O)cc2)[C@]12C(=O)N(C(=O)OCCOC)c1ccccc12` the z-score was -1.08 (inactive).
With `CCCCCCCCCCC(O)C1C=CC2C(=O)N(C)C(=O)C2N1NC(=O)OC(C)(C)C` (centres undefined) the z-score was -1.45 (inactive).
In the case of `NC(N)=NCCCn1cc(CNC(=O)[C@@H](N)Cc2ccccc2)nn1`, the z-score is reported as -0.0439 (inactive).
For `CCOC(=O)C1CCCCN1` (centres undefined), the z-score was -0.0724 (inactive).

Assay: viability profiling in RPMI8226 myeloma cells – cell-based, resazurin fluorescence, basal, 24 h, PK04 Diversity Set, profiling panel (AID 1180);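 note: RPMI8826 multiple myeloma cell line at 5000 cells per well; test concentration not given here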
Conditions: higher = more signal
Work on `Cc1ccc(S[C@]2(C(=O)O)CC(=O)N(Cc3cc(C(F)(F)F)cc(C(F)(F)F)c3)[C@@H]2c2ccc(CO)cc2)cc1` yielded a z-score of -0.278.
Compound `CC(C)Cc1ccc(CN2CC[C@@H](NC(=O)Nc3ccccc3)C2)cc1` has a z-score of -4.87.
Work on `C=CC1c2cc(O)c(OC)cc2CCN1Cc1cc2c(cc1Br)OCO2` (centres undefined) yielded a z-score of -2.82.
Compound `O=C1O[C@H](c2ccccc2)[C@H](c2ccccc2)N2[C@H]1[C@@H](C(=O)N1CCN(c3ncccn3)CC1)[C@]1(C(=O)Nc3ccc(C#CC4(O)CCCCCC4)cc31)[C@H]2c1ccc(OCCO)cc1` has a z-score of 0.478.
With `COC(=O)C(CC#Cc1ccc2c(c1)[C@]1(C(=O)N2)[C@H](c2ccccc2OCCO)N2[C@H](c3ccccc3)[C@H](c3ccccc3)OC(=O)[C@H]2[C@@H]1C(=O)NC[C@H](O)c1ccccc1)C(=O)OC` the z-score was -6.97.
With `Cc1ccccc1C(O)C1C=CC2C(=O)N(C)C(=O)C2N1N(c1ccccc1)c1ccccc1` (centres undefined) the z-score was -0.0373.
Work on `CCC[C@@H]1C[C@@]1(CCC)[C@@H](NC(=O)OCc1ccccc1)c1ccc(-c2ccccc2)cc1` yielded a z-score of 1.72.
In the case of `CN(C)C(=O)C1N=C(c2ccc(OCCCO)cc2)N(c2ccccc2)O1` (centres undefined), the z-score is reported as 0.271.
`O=C1O[C@H](c2ccccc2)[C@H](c2ccccc2)N2[C@H]1[C@@H](C(=O)O)[C@]1(C(=O)Nc3ccc(C#CC4=CCCCC4)cc31)[C@H]2c1ccc(O)cc1` showed a z-score of -0.0705.
In the case of `C=CCOC(=O)[C@H]1[C@@H]2C(=O)O[C@@H](c3ccccc3)[C@@H](c3ccccc3)N2[C@@H](c2ccc(OCCOC(=O)[C@H]3C[C@H]4C(=O)N[C@@H](CCCCNC(C)=O)C(=O)N4[C@H]3c3ccc(O)cc3)cc2)[C@]12C(=O)Nc1ccccc12`, the z-score is reported as 1.11.
In the case of `CN1C(=O)C2C=CC(C(O)c3cccc4ccccc34)N(N3CCCCC3)C2C1=O` (centres undefined), the z-score is reported as -1.74.
With `C=CCOC(=O)[C@H]1[C@@H]2C(=O)O[C@@H](c3ccccc3)[C@@H](c3ccccc3)N2[C@@H](c2ccc(OCCOC(=O)[C@@H]3C[C@@H]4C(=O)N5CCC[C@H]5C(=O)N4[C@@H]3c3ccc(O)cc3)cc2)[C@]12C(=O)Nc1ccc(I)cc12` the z-score was -0.686.
`O=C1C2C=CC(C(O)c3ccccc3)N(Nc3ccccc3F)C2C(=O)N1c1ccccc1` (centres undefined) gave a z-score of 0.466.
Compound `CN(C)c1ccc(C(O)C2C=CC3C(=O)N(c4ccccc4)C(=O)C3N2Nc2ccc([N+](=O)[O-])cc2)cc1` (centres undefined) has a z-score of -1.41.
Compound `[N-]=[N+]=NCc1ccccc1[C@H]1OC(c2ccc(OCCCO)cc2)=N[C@@]1(CCS(=O)(=O)c1ccccc1)C(=O)N1CCCCC1` has a z-score of -0.661.
Work on `C=CCOC(=O)[C@H]1[C@@H]2C(=O)O[C@@H](c3ccccc3)[C@@H](c3ccccc3)N2[C@@H](c2ccc(OCCOC(=O)[C@@H]3C[C@@H]4C(=O)N[C@@H](CCCCNC(C)=O)C(=O)N4[C@@H]3c3ccc(O)cc3)cc2)[C@]12C(=O)Nc1ccc(I)cc12` yielded a z-score of -0.533.
`COc1cc2c(cc1OC)CN(C(=O)[C@@H]1[C@H]3C(=O)O[C@H](c4ccccc4)[C@H](c4ccccc4)N3[C@H](c3ccc(OCCO)cc3)[C@@]13C(=O)Nc1ccc(C#CC4(O)CCCCCC4)cc13)CC2` showed a z-score of -0.221.
For `C=C(/C(=C/C[C@H](OC(C)=O)c1ccccc1OCCO)c1cc(C(=O)OC)ccc1OC)C(C)C`, the z-score was 0.0967.
Compound `CCOC(=O)C[C@H]1[C@H](OC(=O)c2cc3ccccc3oc2=O)[C@@H](NC(=O)c2ccc(-c3ccccc3)cc2)c2cc(OCCCO)ccc2N1C(=O)c1ccc2ccccc2n1` has a z-score of 0.0692.
Compound `CN(C)CCCCNC(=O)[C@@H]1C[C@@H]2C(=O)N[C@@H](Cc3ccccc3)C(=O)N2[C@@H]1c1cccc(OCCO)c1` has a z-score of 0.588.
Work on `COc1ccc([Si](C)(C)[C@@H]2[C@@H](CCO)O[C@]3(C(=O)N(Cc4ccc(N5CCCCC5=O)cc4)c4ccccc43)[C@H]2C)cc1` yielded a z-score of -2.24.
Work on `COCCOC(=O)N1C(=O)[C@@]2(c3cc(C#CC4=CCCCC4)ccc31)[C@H](c1ccccc1OCCO)N1[C@H](c3ccccc3)[C@H](c3ccccc3)OC(=O)[C@H]1[C@@H]2C(=O)Nc1nc2ccccc2s1` yielded a z-score of -0.765.
Work on `CCCCC(=C=CC[C@@H](O)c1ccccc1OCCO)C[C@@H](O)COCc1ccccc1` yielded a z-score of 0.267.
Work on `Cc1ccc(S[C@]2(C(=O)NCC(F)(F)F)CC(=O)N(Cc3ccccc3)[C@@H]2c2ccc(CO)cc2I)cc1` yielded a z-score of -2.27.
`O=C(NCC(F)(F)F)[C@@H]1c2ccccc2C(=O)N(Cc2cc(F)cc(C(F)(F)F)c2)[C@H]1c1ccc(CO)cc1` showed a z-score of 0.867.
For `C=C(CCCC)/C(=C/C[C@@H](OC(=O)c1ccncc1)c1ccccc1OCCO)c1cnc2ccccc2c1`, the z-score was 0.133.
With `[N-]=[N+]=Nc1ccccc1C[C@]1(C(=O)N2CCOCC2)N=C(c2ccc(OCCCO)cc2)O[C@H]1c1ccccc1` the z-score was 0.101.
`CCCNC(=O)[C@@H]1c2ccccc2C(=O)N(C(C)C)[C@H]1c1ccc(CO)cc1` showed a z-score of 0.497.
`O=C1O[C@H](c2ccccc2)[C@H](c2ccccc2)N2[C@H]1[C@@H](C(=O)Nc1nc3ccccc3s1)[C@]1(C(=O)Nc3ccc(C#CC4(O)CCCCCC4)cc31)[C@H]2c1ccccc1OCCO` gave a z-score of -5.13.
`O=C1OCC=C[C@H]2OC34C=CCN(Cn5nnc6ccccc65)C(=O)[C@H]3N(CCCO)C(=O)[C@@H]4[C@@H]12` (some centres undefined) gave a z-score of -0.509.
`COC(=O)[C@@]1(Cc2ccccc2)[C@H]2c3cc(C(=O)N(C)C)n(Cc4c(CO)[nH]cc(C)c4=O)c3C[C@H]2CN1C(=O)c1ccccc1` showed a z-score of 0.0961.
With `COC(=O)[C@@]1(Cc2ccc(OC)cc2)[C@H]2c3cc(C(=O)N(C)C)n(Cc4ccc(Cl)c(C(F)(F)F)c4)c3C[C@H]2CN1C(=O)c1ccccc1` the z-score was -2.7.
For `C=CCNC(=O)[C@H]1[C@@H]2C(=O)O[C@@H](c3ccccc3)[C@@H](c3ccccc3)N2[C@@H](c2ccc(O)cc2)[C@]12C(=O)N(C(=O)OCCOC)c1ccccc12`, the z-score was 0.164.
Compound `CCCCCCCCCCC(O)C1C=CC2C(=O)N(C)C(=O)C2N1NC(=O)OC(C)(C)C` (centres undefined) has a z-score of -5.64.
With `NC(N)=NCCCn1cc(CNC(=O)[C@@H](N)Cc2ccccc2)nn1` the z-score was -0.68.
Work on `CCOC(=O)C1CCCCN1` (centres undefined) yielded a z-score of -0.809.
